Bioassay records deposited in PubChem BioAssay by University of Kansas High Throughput Screening Laboratory.
mHTT CaM bind – mHTT-calmodulin interaction abrogation; P42858; AlphaScreen His-mHTT/GST-CaM binding, luminescence; inhibition, % at 15 µM; 190,000 tested, 3.6% active
Pf apPOL inh – Pf-apPOL DNA polymerase inhibition; Recombinant Pf-apPOL, molecular beacon fluorescence, 1.5 h; inhibition, % at 10 µM; 210,000 tested, 0.25% active
Large screens that a line does not name were inactive; ! = a repeat was not active. The sample as a whole holds a higher share of hits than the screen did. No stated cut-off is given here; in the data, active means inhibition above about 50%; inactive means the rest.

CCOc1ccc(-c2cn3ccn(-c4ccc(C)c(Cl)c4)c(=O)c3n2)cc1	none
N=C1S/C(=C\c2ccc(-c3ccccc3F)o2)C(=O)N1c1nccs1	none
COc1cccc(C(=O)NC(c2ccccc2)c2cc(Cl)c3cccnc3c2O)c1 (centres undefined)	mHTT CaM bind 54
CCCCNC(=O)c1cnn2c(C)c(Cc3cc(C)ccc3C)c(C)nc12	none
CCn1cc2c3c(cccc31)CN(C(=O)Nc1ccccc1OC)CC2	none
COc1cccc(NC(=O)c2cccc(C)c2)c1	none
O=[N+]([O-])c1cccc2ccc(Nc3cccc4cccnc34)nc12	none
Cc1ccc(NC(=O)CN(C)S(=O)(=O)c2ccc3[nH]c4c(c3c2)CCCC4)cc1	none
CN(C)c1ccc(/C=N/NC(=S)N/N=C/c2ccc(N(C)C)cc2)cc1	mHTT CaM bind active (no result: Pf apPOL inh)
O=C(C1CCCCC1)N1CCN(c2nc(CN3CCCCCC3)cs2)CC1	mHTT CaM bind 96.2
Cc1cccc(NC(=O)N2CCC3(CC2)NC(=O)c2ccccc2N3C)c1	none
N#Cc1ccc(C(=O)NCc2ccc(-n3ccnc3)cc2)cc1	none
Cc1cc[n+](C2C(c3ccc([N+](=O)[O-])cc3)C(C#N)=C(S)NC2(O)C2CC2)cc1 (centres undefined)	mHTT CaM bind 58
O=C1C(=CC=Cc2ccco2)Oc2cc(O)ccc21	mHTT CaM bind 57.7!, Pf apPOL inh 51.2
Cc1cc(C)c(S(=O)(=O)N2CCCC(C)(C(=O)NCc3ccc(F)cc3)C2)c(C)c1 (centres undefined)	mHTT CaM bind 91
Cc1cc(C)c(C(=O)N2CCC(CC(=O)NC3CCCCCC3)CC2)[nH]1	none
CC1CCN(C(=O)C2c3ccccc3CCN2CC(=O)Nc2ccc(F)cc2Cl)CC1 (centres undefined)	mHTT CaM bind 88.0
COc1cc([N+](=O)[O-])cc2c1OC1(C=C2)N(C)c2ccc([N+](=O)[O-])cc2C1(C)C (centres undefined)	none
O=S(=O)(c1ccccc1)N1CCC2(CC1)NCCN=C2NCc1ccc(F)cc1	none
Cc1cc(Br)c(O)c(C2NC(C(=O)O)Cc3c2[nH]c2ccccc32)c1 (centres undefined)	none
CCOc1ccc(C(=O)N2CCc3nc4cc[nH]n4c(=O)c3C2)cc1	none
COc1ccccc1C(=O)N1CCN(c2ccc([N+](=O)[O-])c(N3CCCCC3)c2)CC1	mHTT CaM bind 52.8
Cc1nc(N2CCCCC2)c2c(C)c(C(=O)Nc3ccc(F)cc3)sc2n1	none
Cc1[nH]nc(SCC(=O)Nc2cc(Cl)ccc2O)c1[N+](=O)[O-]	mHTT CaM bind 52
CCNC(=O)N1CCN(C(=O)CC2CCN(S(=O)(=O)c3c(C)noc3C)CC2)CC1	none
c1ccc(-c2ccc3ccccc3n2)nc1	none (no result: Pf apPOL inh)
CC1CS(=O)(=O)N(c2ccc(S(=O)(=O)NC3CCCC3)cc2)C1=O (centres undefined)	none
O=C1CCCC(=O)N1c1ccc(N2CCN(c3cccc(C(F)(F)F)c3)CC2)c([N+](=O)[O-])c1	none
O=C(c1ccc(N2CCCC2)nn1)N1CCN(c2ncccn2)CC1	none
Cc1ccccc1-n1cc(-c2ccc(Br)cc2)[nH]c1=O	none
CCN1C(=O)Cc2cc(C(=O)NCc3cc(C)ccc3C)ccc21	none
CC(C)(C)C(=O)Nc1ccc(N2CCCN(Cc3ccccc3F)CC2)nc1	none
Cc1cccc(C)c1N(C)S(=O)(=O)c1ccc2[nH]cc(C(=O)NCc3cccnc3)c(=O)c2c1	none
Cn1c(C(=O)Nc2ccc3c(c2)OCO3)cc2c1CCN(Cc1cccc(F)c1)C2	mHTT CaM bind 52.5
COc1cc(C=C2Oc3c(ccc(O)c3CN(C)Cc3ccccc3)C2=O)cc(OC)c1OC	none
CC1CC(Nc2ccccc2)c2ccccc2N1 (centres undefined)	none
COc1ccc(C=C2Oc3c(ccc4c3CN(Cc3ccccn3)CO4)C2=O)c(OC)c1	mHTT CaM bind 100.2
CCOCCCNC(=O)c1cnn2c(C)c(Cc3ccc(Cl)cc3)c(C)nc12	mHTT CaM bind 65.0
O=C1C(N2CCOCC2)=CC(=NS(=O)(=O)c2ccccc2)c2ccccc21	mHTT CaM bind 72.0
O=C(c1cn2c(n1)COCC2)N1CCC(Cc2ccccc2)CC1	none
COc1ccc(OC)c(Nc2nc(-c3c(C)nc4ncccn34)cs2)c1	mHTT CaM bind 82
CCn1cc2c3c(cccc31)CN(C(=O)COc1ccccc1)CC2	mHTT CaM bind 75
O=C1CC2C=CCc3cccc(c32)CN1Cc1cccc(F)c1 (centres undefined)	mHTT CaM bind 100
CC1(C)C(C=C(Cl)Cl)C1C(=O)Nc1sc2c(c1C(N)=O)CCCC2 (centres undefined)	mHTT CaM bind 100
COc1ccccc1CC(=O)N1CCCCC1CCN1CCOCC1 (centres undefined)	none
CN1CCN(c2ccc(/C=C3\Sc4ccccc4C3=O)cc2[N+](=O)[O-])CC1	mHTT CaM bind 72
COc1ccc(Nc2ncnc3c2nc2n3CCCC2)cc1	none
CCOc1ccc(C(=O)Nc2ccc(Nc3ccc(-n4cccn4)nn3)cc2)cc1OCC	mHTT CaM bind 88.0
O=C(NC1CCCc2ccccc21)C1CCN(Cc2c[nH]c3ccccc23)CC1 (centres undefined)	mHTT CaM bind 69.5
CCc1ccc(NC(=O)N2CCCC(c3cccc(C(=O)NCCN(C)C)c3)C2)cc1 (centres undefined)	none
Cn1ccc(C(=O)N2CCCC2c2cccc(F)c2)n1 (centres undefined)	none
O=C(O)CCc1ccc(Br)cc1[N+](=O)[O-]	none
COc1ccc(NC(=O)CC2CCC2)cc1	none
